This note sets out measurements from PubChem BioAssay (NCI).

Molecules are shown by their SMILES. The panel holds about 83,000 compounds, 20% with a hit somewhere; the sample as a whole holds those more often.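 Single-concentration screen, 48 h exposure, 96-well plates. Endpoint: percent growth. Below 10 = active.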 Unmarked numbers belong to inactive results. Calls of active or inactive are those of the source.

Common to all, as to assay: NCI-60 one-dose screen, 48 h (100 = growth as untreated, 0 = no growth, -100 = all killed)
Settings in all cases: 10 µM unless noted

For assay [1], the system named is SR leukemia.
Assay [2] deals with RPMI-8226 leukemia.
Assay [3] relates to OVCAR-8 ovarian.
Assay [4] relates to OVCAR-5 ovarian.
In assay [5] the test system is OVCAR-4 ovarian.
Assay [6] has as its system SK-OV-3 ovarian.
Assay [7] deals with IGROV1 ovarian.
The subject of assay [8] is OVCAR-3 ovarian.
Assay [9] has as its system HS 578T breast.
Assay [10] relates to NCI/ADR-RES ovarian.
For assay [11], the system named is T-47D breast.
For assay [12], the system named is BT-549 breast.
For assay [13], the system named is SW-620 colon.
Assay [14] has as its system MCF7 breast.
The subject of assay [15] is HCT-116 colon.
Assay [16] concerns HCC-2998 colon.
Assay [17] deals with KM12 colon.
Assay [18] deals with MDA-MB-435 melanoma.

As for `CCNC(=O)c1ccc2c(c1)nc(-c1ccc(Cl)cc1)n2-c1cc(C(C)(C)C)[nH]n1`, the growth in assay [1] was -11.8% (active); in [2], 76.5%; in assay [3], 77.1%; in assay [4], 63.9%; in assay [5], 70.9%; in [6] it was 26.9%. For the same compound, the growth in [7] was 47.7%; in [8] it was 21.5%; in assay [9], 59.7%; in [10] it was 9.67% (active); in assay [11], 51.7%; in [12], 41.8%. Also, the growth in assay [13] was 42.7%; in assay [14] it was 14.7%; in assay [15] it was 15.3%; in [16], 63.4%; in assay [17], 38.9%.
With `CN(C)CC(=O)c1ccc2cc(Br)c3ccccc3c2c1`, the growth in assay [1] is 13.4%; in assay [2], 46.9%; in assay [3], 57.9%; in [4], 83.7%; in [5], 72.2%; in [6], 69.7%. The growth in assay [7] is 38.5%; in assay [8], 85.8%; in [9], 55.4%; in [10] it was 72.8%; in assay [11] it was 37.1%; in assay [12], 60.2%. Moreover, the growth is 83.6% in assay [18]; 54.7% in assay [13]; 63.6% in assay [14]; 49.3% in assay [15]; 63.7% in [17].
Consider `C#Cc1cccc(Nc2nc3cc([N+](=O)[O-])ccc3nc2Nc2ccc(O)cc2)c1`, for which the growth in assay [1] is 3.34% (active); in [2], 11.9%; in assay [3], 18.3%; in assay [4] it was 45.8%; in assay [5] it was 43.9%; in assay [6] it was 39%. Besides, the growth is 27.2% in [7]; -26.2% (active) in [8]; 44.6% in assay [9]; 24.7% in assay [10]; -0.313% (active) in [11]; 27.7% in [12]. Moreover, the growth in [13] is -52.9% (active); in assay [14], 2.84% (active); in assay [15], -11.9% (active); in [16] it was 5.14% (active).
Regarding `CC(C)CC(=O)C(CCc1ccccn1)C(C)C` (configuration not stated), the growth in assay [1] was 108%; in assay [2], 95.8%; in [3], 105%; in assay [4], 105%; in assay [5], 111%; in assay [6], 120%. Further, the growth in assay [7] is 114%; in assay [8], 118%; in [9] it was 97.8%; in assay [10], 102%; in [11] it was 96.3%; in assay [12], 108%. Moreover, the growth in [18] was 104%; in assay [13], 104%; in assay [15] it was 105%; in [16], 106%; in assay [17], 113%.
Take `CCCCCCCCCCCCC1CCC(=O)O1` (configuration not stated): the growth in assay [1] was 93.6%; in assay [2] it was 97.4%; in assay [3], 108%; in assay [4], 85.4%; in assay [5], 94.1%; in assay [6], 102%. The growth in assay [7] was 86.7%; in assay [8] it was 105%; in [9], 108%; in [10], 100%; in assay [11], 74.1%; in assay [12], 96.5%. The growth was 98.8% in assay [18]; 90.3% in assay [13]; 95.2% in assay [15]; 104% in assay [16]; 100% in assay [17].
As for `COc1cc(/C=C\c2cc(/C=C\c3ccc(O)c(OC)c3)n(C(=O)Nc3ccc(C(F)(F)F)cc3)n2)ccc1O`, the growth in [1] is 13.2%; in assay [2] it was -0.214% (active); in assay [3] it was 0.433% (active); in assay [4], 115%; in assay [5], 76.7%; in assay [6], 66.1%. In addition, the growth in assay [7] was 42.8%; in assay [8] it was 13.8%; in [9] it was 51.9%; in assay [10] it was 51.7%; in assay [11], 47.4%; in assay [12], 19%. Also, the growth in assay [18] is 27.8%; in assay [13] it was 18%; in assay [14], 22.9%; in [15], -53.7% (active); in [16], 103%; in [17], 41.4%.
For the compound `CC(=O)O[C@@H]1CC2C(C)(C)CCCC2(C)C2=C1C(=O)C(C(C)C)=CC2=O` (some centres not stated), the growth was -0.431% (active) in assay [1]; 2.06% (active) in assay [2]; -2.03% (active) in assay [3]; -45.4% (active) in [4]; 13.4% in assay [5]; 17.2% in assay [6]. Moreover, the growth was 7.5% (active) in assay [7]; 0.0354% (active) in [8]; 9.38% (active) in assay [9]; 15.9% in [10]; -7.86% (active) in [11]; -13% (active) in assay [12]. Further, the growth was -52.5% (active) in assay [13], 3.73% (active) in assay [14], -24.4% (active) in assay [15] and -60% (active) in assay [16].
With `O=C(/C=C/c1ccccc1)c1c[nH]c2ccccc2c1=O`, the growth in [1] is 10.8%; in assay [2], -15.9% (active); in assay [3] it was -13.3% (active); in assay [4] it was 3.5% (active); in [5] it was 42.1%; in assay [6], 11.6%. The growth in [7] is -11.5% (active); in [8], -60.9% (active); in assay [9], -18.8% (active); in assay [10], 0.29% (active); in [11], 17.3%; in [12] it was -4.65% (active). Besides, the growth in assay [13] is -6.91% (active); in [14], 10.6%; in assay [15], 0.346% (active); in assay [16], 51.3%; in assay [17], 1.5% (active).
Take `Cc1cccc(N=NC(=S)NNc2cccc(C)c2)c1`: the growth was 107% in assay [1]; 96.4% in assay [2]; 108% in assay [3]; 111% in assay [4]; 101% in assay [5]; 105% in assay [6]. The growth was 92.4% in assay [7]; 139% in assay [8]; 116% in [9]; 113% in assay [10]; 97.6% in assay [11]; 134% in assay [12]. The growth in assay [13] was 107%; in assay [14] it was 92.8%; in assay [15], 109%; in assay [16] it was 104%; in assay [17], 124%.
